Assay results as given in PubChem BioAssay AID720519 (National Center for Advancing Translational Sciences (NCATS), 2013).
Records with an inconclusive call do not appear. Entries that show only a call come without a potency. Active and inactive are the calls of the source. Calls follow the shape of the dose curve; as a rule, active = well fitted activation curve with a large enough effect; inconclusive = small, poorly fitted or top-dose-only effect; inactive = flat fitted curve, though single readings scatter.

experiment: qHTS for Inhibitors of Cell Surface uPA Generation: Confirmatory Assay for Cherry-picked Compounds; settings: cell surface uPA activity generation, qHTS confirmation; series mostly up to 115 µM
Method in brief: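 RAW 264.7 cells at 4000/well, incubated overnight, then treated with compounds. After 24 h at 37 C, viability was read by ATPlite luminescence. An increase in signal indicates blocked uPA-dependent LF entry.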

| Structure (SMILES) | Potency |
| --- | --- |
| COc1cc(/C=C(/C#N)C(=O)Nc2ccccc2)ccc1OCc1ccc(C(=O)O)cc1 | inactive |
| COc1cc(CN2CCN(c3ncccn3)CC2)cc(OC)c1 | inactive |
| N#CCCN(C(=O)COC(=O)c1ccc2c(c1)NC(=O)CS2)c1ccc2c(c1)OCCO2 | inactive |
| OCC1CCCCN1CC(O)COC(c1ccc(F)cc1)c1ccc(F)cc1 (stereo unspecified) | inactive |
| CCCOc1ccc(CC2CCC(=O)NC2=O)cc1 (stereo unspecified) | inactive |
| COc1ccc(S(=O)(=O)c2c(O)c3ccc(C(=O)Nc4ccccc4)cc3[nH]c2=O)cc1 | inactive |
| c1ccc(C2[C@H]3CN(Cc4cccnc4)[C@H](c4ccccc4)C34CC2(c2ccccc2)C4)cc1 (stereo partly specified) | inactive |
| CN1CCN(c2ccc(S(=O)(=O)N3CCOCC3)cc2NC(=O)CSCc2ccccc2)CC1 | inactive |
| CCOc1ccc(N(CC(=O)Nc2ccc(CC)cc2)S(=O)(=O)c2c(C)[nH]c(=O)[nH]c2=O)cc1 | inactive |
| CCCNC(=O)COc1coc(CN2CCN(c3ccccc3OC)CC2)cc1=O | inactive |
| OC(COc1ccc(Br)cc1)CN1CCN(c2ccccc2)CC1 (stereo unspecified) | inactive |
| Cn1c(C2CCCCC2)nc2cc(N)ccc21 | inactive |
| Cc1ccccc1C(=O)Nc1ccccc1N1CCCCC1 | inactive |
| COc1ccc(N2CC(C(=O)Nc3nnc(SCCC4OCCO4)s3)CC2=O)cc1 (stereo unspecified) | inactive |
| O=C(C[C@H]1C[C@H](C(=O)N2CCOCC2)[C@@]2(CCC3CCCC3)c3[nH]c4cc(-c5ccco5)ccc4c3CCN2C1=O)NCc1cccc(C(F)(F)F)c1 | inactive |
| O=C(NNC(=O)C1CC(c2cccs2)=NO1)Nc1ccccc1 (stereo unspecified) | inactive |
